Source: PubChem BioAssay (several laboratories)
ABCB6 inh 2: ABCB6 transporter inhibitors, primary screen, K562-ABCB6 cells, flow cytometry, MLPCN library. K562-ABCB6 porphyrin accumulation, 1 h; active compounds read low. AID 602162, 2011. fluorescence ratio to DMSO, % at 10 µM. ATP-binding cassette sub-family B member 6 (Homo sapiens), Q9NP58. hit rate 0.19% among 360,000;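 active = fluorescence ratio to DMSO below 75%, the collection mean minus 3 SD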;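 also: signal is porphyrin accumulated inside mitochondria; 100% equals median channel fluorescence of DMSO control wells; lower ratio means ABCB6 inhibition with less porphyrin fluorescence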
Target sequence (Q9NP58 whole entry, looked up): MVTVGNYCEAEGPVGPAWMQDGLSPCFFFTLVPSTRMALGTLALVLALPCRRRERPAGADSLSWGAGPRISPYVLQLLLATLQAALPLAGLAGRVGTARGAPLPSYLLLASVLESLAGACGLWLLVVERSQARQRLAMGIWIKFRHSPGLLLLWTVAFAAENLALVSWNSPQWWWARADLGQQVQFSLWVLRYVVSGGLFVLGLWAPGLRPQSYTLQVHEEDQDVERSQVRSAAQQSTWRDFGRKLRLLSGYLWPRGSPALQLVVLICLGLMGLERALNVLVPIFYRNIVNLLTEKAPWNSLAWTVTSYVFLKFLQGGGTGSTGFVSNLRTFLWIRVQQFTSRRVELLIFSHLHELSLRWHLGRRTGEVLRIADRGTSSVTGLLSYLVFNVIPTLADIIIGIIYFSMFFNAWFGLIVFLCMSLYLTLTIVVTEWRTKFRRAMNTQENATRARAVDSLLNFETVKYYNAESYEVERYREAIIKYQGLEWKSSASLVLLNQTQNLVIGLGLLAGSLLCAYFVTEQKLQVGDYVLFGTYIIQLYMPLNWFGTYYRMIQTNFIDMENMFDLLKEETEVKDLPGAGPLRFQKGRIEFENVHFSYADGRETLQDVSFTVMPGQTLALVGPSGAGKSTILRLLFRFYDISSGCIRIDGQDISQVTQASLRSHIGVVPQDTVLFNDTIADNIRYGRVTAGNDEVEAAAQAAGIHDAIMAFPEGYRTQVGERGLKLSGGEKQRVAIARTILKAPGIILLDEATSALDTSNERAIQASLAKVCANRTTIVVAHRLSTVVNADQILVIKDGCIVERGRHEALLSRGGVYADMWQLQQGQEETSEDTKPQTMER
iPSC survival up: enhancers of single-cell hiPSC survival, primary screen, ATPlite luminescence; 100% = ROCK inhibitor wells, 0% = DMSO; survival enhancement, % at 20 µM; hit rate 0.044% among 360,000; AID 602274, 2012; in the data active = survival enhancement above about 18%;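 also: cells exposed to compounds for 16 hours before the ATP read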
INS-1E GSIS act: GLuc luminescence reporter in INS-1E cells, primary screen for activators of glucose-dependent secretion of insulin. INS-1E GLuc reporter insulin secretion, 2-3 h. activation, % at 16.6 µM. hit rate 0.61% among 370,000. AID 743287, 2014;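 active = lowest replicate activation of at least 40%, so every replicate reaches that level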;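 also: 0% = median of neutral control wells and 100% = median of IBMX positive control wells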
CendR NRP1 mod: modulators of CendR peptide binding to NRP-1, primary screen, biochemical, fluorescence polarization, uHTS. FAM-RPARPAR peptide binding to NRP-1. hit rate 0.85% among 360,000. Neuropilin-1 (Homo sapiens), O14786. inhibition, % at 25 µM;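 active = inhibition or corrected inhibition above about 18%, plus a signal ratio from 0.5 to 1.5, limit read from the data, passing the limit was not always enough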
ARNT TACC3 PPI: disruptors of ARNT/TACC3 protein interaction, primary screen, biochemical, AlphaScreen, single concentration. Transforming acidic coiled-coil-containing protein 3 (Homo sapiens), Q9Y6A5. AlphaScreen His-ARNT PAS-B/GST-TACC3 binding, luminescence; TACC3 fragment carries E629A point mutation. inhibition, % at 9.99 µM. hit rate 0.66% among 390,000. AID 623870, 2012;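 active = mean inhibition of replicates at least 50% and at least half of replicates each reaching 50%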;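 also: 0% = complete ARNT plus TACC3 wells and 100% = ARNT alone without TACC3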
The depositor's hits bear a star; / = no result shown; + = active, no number. Rows were chosen to be rich in hits. Some 1.8% of all compounds tested hit in one or more screens of this group.

SMILES	ABCB6 inh 2	iPSC survival up	INS-1E GSIS act	CendR NRP1 mod	ARNT TACC3 PPI
Cc1onc(-c2c(Cl)cccc2Cl)c1C(=O)NCCCN1CCOCC1	97	-1	/	2	1
CC(C)c1ccc(CN(C(=O)c2cccs2)C2CCS(=O)(=O)C2)cc1 (centres undefined)	82	0	19	18*	10
CCOC(=O)c1c(N)c(C#N)c2n1CCCCC2	93	-1	/	-5	0
CN(C)C(=O)c1cccc(-c2ccc([C@@H]3[C@H](CO)N4C(=O)CN(C(=O)C5CC5)C[C@@H]34)cc2)c1	/	/	11	/	/
Cc1cccnc1NC(=O)c1ccc(Br)o1	101	0	-5	1	-3
O=C(c1ccc(F)cc1)N1CC(=O)N2[C@H](CO)[C@H](c3ccc(-c4ccccc4)cc3)[C@H]2C1	/	/	-9	/	/
COc1ccc2c3c([nH]c2c1)[C@H](CO)N(CC1CCOCC1)CC31CN(C(=O)C2CC2)C1	/	/	-7	/	/
O=S(=O)(Cc1ccccc1)N1CCCCN2[C@H](CO)[C@H](c3ccc(-c4ccccc4)cc3)[C@@H]2C1	/	/	5	/	0
CCCCn1cnc2c(cnn2-c2ccc(F)cc2)c1=O	99	-3	/	4	-1
COc1cc(/C=N/Nc2cc(C)nc(NS(=O)(=O)c3ccccc3)n2)ccc1O	93	0	26	-6	7
O=C(Nc1ccccc1)N1CC(=O)N2[C@@H](CO)[C@H](c3ccc(C#Cc4cccnc4)cc3)[C@@H]2C1	/	/	3	/	/
CCOC(=O)Cc1ccc(NS(=O)(=O)c2ccc(SC)cc2)cc1	99	1	/	25*	18
COc1ccc(-c2nnn(CC(=O)NCc3ccccc3)n2)cc1OC	99	-1	/	0	-6
COc1ccc(C(=O)N2CCc3cc(OC)c(OC)cc3C2c2ccc(OC)c(OC)c2)cc1OC (centres undefined)	114	0	48*	-7	-11
CNC(=O)C[C@H]1CC[C@H]2[C@H](COc3ccc(NS(=O)(=O)c4ccc(F)cc4)cc3C(=O)N2C)O1	/	/	7	/	11
Cc1n[nH]c(=O)n1-c1ccc(C(C)(C)C)cc1	107	4	4	21*	-17
Cc1ccc(S(=O)(=O)N2CCN(C(=O)c3ccc4c(c3)OCO4)CC2)cc1	90	0	-4	11	-4
C(=N\Nc1ccc2nncn2n1)/c1ccccn1	94	1	/	-10	51*
COC(=O)c1cn(-c2ccccc2)c(C)c1C(=O)OC	97	0	/	22*	2
Cc1ccc(CNC(=O)CSc2nc3ccccc3[nH]2)cc1	105	-1	2	11	-10
CC1CCCCN1S(=O)(=O)c1cccc2cccnc12 (centres undefined)	94	-2	3	10	-4
Cc1cc(C(=O)O)ccc1N/C=C1\CCCC(C)C1=O (centres undefined)	96	3	/	4	-3
CCOc1c2ccc(C(=O)NCc3ccc(OC(F)(F)F)cc3)cc2nn1CC	102	2	-10	-5	-11
Cc1ccccc1Nc1c(-c2ccncc2)nc2ccc(Cl)cn12	100	0	40*	9	-9
COc1ccccc1Nc1nn2c(=O)c3ccc(C(=O)N4CCC(C)CC4)cc3nc2s1	93	1	-6	25*	-6
SMILES	ABCB6 inh 2	iPSC survival up	INS-1E GSIS act	CendR NRP1 mod	ARNT TACC3 PPI
CCN=C1S/C(=C\c2cc(Br)c(O)c(OC)c2)C(=O)N1CC	94	0	53*	-39	-8
O=C(c1ccccc1)c1ccccc1C(=O)N1CCN(Cc2ccccc2F)CC1	92	0	-2	0	-2
CCNC(=O)C[C@H]1CC[C@H]2[C@H](COc3ccc(NC(=O)Nc4cccc(F)c4)cc3C(=O)N2C)O1	/	/	0	/	-3
C=CS(=O)(=O)c1ccc(Oc2ccc(S(=O)(=O)C=C)cc2)cc1	90	-2	83*	7	11
COc1cc(/C=N/n2c(=S)[nH]nc(C)c2=O)cc([N+](=O)[O-])c1O	98	0	-16	4	/
Nc1nc2c(ncn2-c2ccccc2)c(=O)[nH]1	96	-2	2	5	46*
O=C(NCCc1ccccc1)C(c1cccs1)N(C(=O)CCl)c1ccc(Cl)cc1 (centres undefined)	33*	-2	14	-21	-33
COc1ccc(S(=O)(=O)N(C)C[C@H]2Oc3ccc(N(C)C)cc3C(=O)N([C@H](C)CO)C[C@H]2C)cc1	/	/	11	/	1
CCOc1nc(NC(=O)NS(=O)(=O)Oc2cccc(Cl)c2)nc(-c2ccccc2)n1	122	0	19	6	0
Cc1ccc2c(c1)C=CC(C#N)N2C(=O)c1ccccc1 (centres undefined)	91	-4	50*	5	-1
CCOc1ccc(C(=O)NC2CC(C)(C)NC(C)(C)C2)cc1	95	0	8	1	-1
CCS(=O)(=O)N[C@@H]1C=C[C@@H](CC(=O)NCc2ccc(F)cc2)O[C@H]1CO	/	/	/	/	8
Cc1ccc(SC[C@H](c2ccccc2)N2CCN(CC(C)C)CCC2=O)cc1	100	-2	-15	33*	-3
COc1cccc(S(=O)(=O)N[C@H]2CC[C@H](CC(=O)NCc3ccc(Cl)cc3)O[C@@H]2CO)c1	/	/	11	/	3
O=C(C[C@H]1C[C@@H]2c3cc(NC(=O)CC4CC4)ccc3O[C@@H]2[C@@H](CO)O1)NCc1cccc(F)c1	/	/	-13	/	+
CCCCN1CC[C@H]2C=CC[C@@H](C(=O)NCc3ccc(OC)cc3)[C@H]2C1=O	94	1	5	21*	0
CCCCn1c(O)c(/C=C2\C=NN=C2c2ccccc2)sc1=S	89	-1	119*	-17	/
CCOc1cc(C2C(C#N)=C(N)Oc3n[nH]c(-c4ccncc4)c32)cc([N+](=O)[O-])c1O (centres undefined)	97	0	-10	32*	-4
O=C(C[C@H]1CC[C@H]2[C@@H](COC[C@@H](O)CN2S(=O)(=O)c2cccc(Cl)c2)O1)Nc1ccc(-c2ccccc2)cc1	/	/	-2	/	6
C/C(=N\NC(=O)c1nnn(-c2nonc2N)c1CN(C)c1ccccc1)c1ccccn1	99	0	/	8	48*
CCOc1ccccc1NC(=O)c1sc2ncn(CC(=O)N3CCOCC3)c(=O)c2c1C	100	0	-2	0	21
CSc1cccc(NC(=O)c2ccco2)c1	90	-5	7	21*	-4
CCN1CCN(c2nc3c(c(=O)[nH]c(=O)n3C)n2Cc2cccc(C)c2)CC1	93	6	15	6	/
CCC(=O)N1[C@@H]2c3ccc(C4=CCCC4)c(=O)n3C[C@@H]2[C@@H](CO)[C@@H]1C(=O)NC1CCC1	/	/	14	/	-13
CC(=O)Nc1sc(N/N=C/c2ccccc2)nc1-c1ccc(C)cc1	96	0	-6	4	-5
Cc1cc(C)n(-c2nnc(NCc3ccc(Cl)cc3)nn2)n1	99	-3	-3	30*	-5
